# Sampled rows, rich in hits. Any-hit rate of the full collection: about 1.5%.
# GLD-1 RNA inh = GLD-1/TGE RNA complex disruptors, primary screen, biochemical, fluorescence polarization | Female germline-specific tumor suppressor gld-1 (Caenorhabditis elegans), Q17339 | inhibition, % at 5.96 µM | AID 2280, 2010 | purified GLD-1 + fluorescein TGE RNA | 0.44% of 320,000 active;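 active = percent inhibition above a per-plate cutoff, the plate mean of test compounds plus 3 SD, cut at about 30% in these data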;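 also: 0% = DMSO wells with GLD-1 and probe and 100% = wells lacking GLD-1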
# Target sequence (Q17339 whole entry, looked up): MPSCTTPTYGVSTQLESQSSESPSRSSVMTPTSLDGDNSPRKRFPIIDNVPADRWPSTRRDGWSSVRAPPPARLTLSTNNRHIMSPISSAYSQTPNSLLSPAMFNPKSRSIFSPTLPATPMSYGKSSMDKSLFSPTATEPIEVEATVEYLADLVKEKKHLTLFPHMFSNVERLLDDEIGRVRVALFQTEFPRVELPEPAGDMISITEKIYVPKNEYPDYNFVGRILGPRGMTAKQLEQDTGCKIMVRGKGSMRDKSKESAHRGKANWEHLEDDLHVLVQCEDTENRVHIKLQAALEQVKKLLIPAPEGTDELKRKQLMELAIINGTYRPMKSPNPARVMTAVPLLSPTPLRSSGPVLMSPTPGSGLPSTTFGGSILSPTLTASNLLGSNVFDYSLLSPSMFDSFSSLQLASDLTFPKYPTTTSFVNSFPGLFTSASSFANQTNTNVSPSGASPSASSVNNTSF
# eLon inh = inhibitors of E. coli Lon protease, primary screen, biochemical, fluorescence polarization | purified E. coli Lon protease | P0A9M0 | 0.42% of 360,000 active | inhibition, % at 7.94 µM | AID 602123, 2011; in the data active = inhibition above about 13%, passing the limit was not always enough;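 also: 0% = enzyme with probe and DMSO and 100% = no enzyme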
# EBV gp42 inh = Epstein-Barr virus gp42 inhibitors, primary screen, biochemical, uHTS, fluorescence polarization; Glycoprotein 42 (Epstein-Barr virus (strain AG876)), Q1HVG2; Fluorescence polarization binding assay, mP read-out; inhibition, % (tested at 21.74 µM); 0.42% of 220,000 active; AID 1085, 2008; in the data active = inhibition above about 50%
# Target sequence (Q1HVG2 whole entry, looked up): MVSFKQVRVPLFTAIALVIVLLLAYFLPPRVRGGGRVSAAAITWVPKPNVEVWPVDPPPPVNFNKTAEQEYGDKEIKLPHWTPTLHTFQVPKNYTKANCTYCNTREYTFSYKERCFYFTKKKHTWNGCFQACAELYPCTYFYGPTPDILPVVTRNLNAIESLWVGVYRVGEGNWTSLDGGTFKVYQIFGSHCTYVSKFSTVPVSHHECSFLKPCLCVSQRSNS
# Bcl-xL primary = inhibitors of human Bcl-xL, primary screen, biochemical, fluorescence polarization, HTS. GST-Bcl-xL / FITC-Bim BH3 peptide fluorescence polarization. inhibition, % at 10.9 µM. 0.7% of 320,000 active;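 active = inhibition above the mean of all tested compounds plus 3 SD, cutoff set per campaign, cut at about 30% in these data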;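 also: 0% = DMSO wells and 100% = unlabeled Bim-BH3 peptide competitor; inhibitors lower millipolarization by displacing the labeled peptide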
# MCL1 BIM primary = inhibitors of MCL1 binding to BIM-BH3, primary screen, biochemical, fluorescence polarization; Induced myeloid leukemia cell differentiation protein Mcl-1 (Homo sapiens), Q07820; GST-MCL1 / FITC-Bim-BH3 fluorescence polarization; inhibition, % at 10.9 µM; 0.68% of 320,000 active; AID 2057, 2009;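 active = inhibition above the mean inhibition of all tested compounds plus 3 SD, set per campaign, cut at about 40% in these data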;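 also: 0% = DMSO wells and 100% = unlabeled Bim-BH3 peptide control; higher means more loss of mP so more displacement of Bim peptide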
# MEX-5 binding = MEX-5 zinc finger RNA-binding disruptors – biochemical, C. elegans, fluorescence polarization, MLPCN library, primary screen. MEX-5/FITC-TCR2 RNA binding; stronger effect = lower value. activity score (negative = inhibition of binding), % at 10 µM. 0.38% of 300,000 active;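 active = inhibition past about -25% in most replicates, and total fluorescence under double the plate's negative control median, limit read from the data; inconclusive = replicates evenly split on the limit, or fluorescence at least double controls; inactive = too little inhibition in most replicates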;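 also: 0% = DMSO and -100% = 5 µM competing unlabeled TCR2 RNA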
# Bcl-xL conf = Bcl-xL inhibitors blocking Bim BH3 binding, confirmation, counter-screen for MCL1 inhibitor project, biochemical, fluorescence polarization; shares compounds with MCL1 BIM primary; GST-Bcl-xL / FITC-Bim BH3 peptide FP binding; inhibition, % at 10.9 µM; 54% of 1,700 active; AID 2166, 2009;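 active = inhibition above a cutoff equal to the mean inhibition of all tested compounds plus 3 SD, cut at about 30% in these data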;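 also: 0% = DMSO wells and 100% = unlabeled Bim BH3 control peptide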
# MCL1 inh confirm = inhibitors of MCL1 binding to BIM-BH3, confirmation, biochemical, fluorescence polarization, triplicate | inhibition, % at 10.9 µM | GST-MCL1 / FITC-Bim-BH3 fluorescence polarization | AID 2168, 2009 | 61% of 1,700 active | shares compounds with MCL1 BIM primary;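 active = inhibition above the average of all tested compounds plus 3 SD, cut at about 40% in these data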;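 also: 0% = DMSO wells and 100% = unlabeled Bim-BH3 control peptide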
# * hit, by the source's call; ? = inconclusive; . = no result given; + = active, no number.
SMILES,GLD-1 RNA inh,eLon inh,EBV gp42 inh,Bcl-xL primary,MCL1 BIM primary,MEX-5 binding,Bcl-xL conf,MCL1 inh confirm
O=C(O)c1ccc(S(=O)(=O)Nc2ccc(O)c(Sc3nc4ccccc4s3)c2)cc1,6.7,-4.2,0.3,26.5,42.5*,-4.5,29.3,59.3*
Oc1[nH]c2ccc(Br)cc2c1N=NC(=S)N1CCOCC1,2.2,2.1,-13.5,-6.9,1.6,-4.7,.,.
Cc1ccc(C(C)C)c(OCC(=O)NN=C2CCCCCCC2)c1,4.8,3.8,2.8,-0.7,3.7,1.7,.,.
CC(C)C1Cc2c(sc(NC(=S)NC(=O)c3ccccc3)c2C#N)CO1 (configuration not stated),-1.5,-9.2,2.8,2.5,0.3,-2.0,.,.
Nc1nnc(CC(=O)N/N=C/c2cc([N+](=O)[O-])cc(Br)c2O)s1,-1.1,-6.7,0.3,8.2,44.1*,?,15.8,43.3*
COc1cccc(NC(=S)NCc2ccc3c(c2)cc(C)n3C)c1,.,9.1,-6.6,.,.,-3.8,.,.
COc1ccc2cc(C(C)=O)c(=O)oc2c1,-3.2,-1.2,-3.8,1.8,-5.0,-0.3,.,.
CCOc1ccc(/C=C/C(=O)Nc2ccc(OC)cc2[N+](=O)[O-])cc1,63.0*,5.6,6.9,56.8*,83.2*,?,59.9*,68.5*
CCSc1nnc(Cc2cc(=O)[nH]c(=O)[nH]2)n1-c1ccc(Cl)cc1,15.4,13.3,-20.7,10.2,4.3,1.1,.,.
CCN(CC)c1ccc(/C=C/C(=O)c2ccc(Br)cc2)cc1,75.9*,-436.2,+,58.2*,61.0*,-51.1*,61.7*,62.7*
CCc1cc(=O)oc2cc(C)c(CN3CCCC3)c(O)c12,14.3,-1.1,10.3,33.2*,72.1*,-1.1,52.0*,88.0*
CSc1nc(N)c(C(=O)Nc2ccc([N+](=O)[O-])cc2)s1,2.4,4.9,5.2,-0.9,0.7,-3.8,.,.
Cc1ccc(S(=O)(=O)N2[C@@H](c3ccc(F)cc3)C(C(=O)O)=CC[C@H]2c2cccs2)cc1,-2.0,0.9,.,3.2,1.7,.,.,.
CCS(=O)(=O)c1nc(S(=O)(=O)c2ccc(C)cc2)c(N2CC(C)CC(C)C2)s1 (configuration not stated),-3.1,6.0,.,-0.6,1.6,1.3,.,.
Cc1cc2nc3s/c(=C/c4ccc(-c5ccccc5C(=O)O)o4)c(=O)n3c2cc1C,-22.6,-25.6,.,-24.5,-32.8,-6.2,.,.
COC(=O)C1=C(CSc2nc3c(cc2C#N)CN(C)CC3)OC(N)=C(C#N)C1c1ccc(F)cc1 (configuration not stated),25.9,-17.7,19.2,57.8*,74.0*,-10.4,23.6,20.5
CC(C)CC[n+]1ccn(-c2nc3ccccc3nc2[N-]S(=O)(=O)c2ccc(Cl)cc2)c1,21.7,8.6,-6.0,22.6,21.4,1.1,.,.
CC1CN(C(=S)Nc2ccc(SC(F)F)cc2)CC(C)O1 (configuration not stated),3.4,8.1,.,-0.1,6.2,2.2,.,.
O=[N+]([O-])c1nn(-c2ccc3c(c2)OCCO3)n(O)c1=NCc1ccccc1Cl,-2.2,-7.0,-7.3,42.0*,54.2*,-1.4,13.8,11.1
O=C1c2cccc3c(N4CCCCC4)ccc(c23)C(=O)N1c1ccccn1,161.2*,10.2,129.5*,122.4*,171.9*,-68.8*,154.1*,179.1*
Cc1ccc2[nH]c(=O)c3cc(C(=O)NC(C)C)sc3c2c1,154.6*,-6.0,.,137.8*,166.7*,-0.3,20.5,19.9
CNCCCOc1cccc(Oc2ccccc2)c1,3.5,3.2,-20.1,2.9,46.4*,0.5,5.1,1.7
O=C(CNC(=O)c1ccccc1Br)N/N=C\c1cc([N+](=O)[O-])cc(Br)c1O,-0.2,-3.5,.,9.1,42.0*,-5.2,7.5,36.4
CN(C)Cc1c(O)ccc2c(=O)c(-c3ccc(Cl)cc3)coc12,3.4,-1.7,.,7.4,3.2,-2.2,.,.
COc1ccc(/C=C/C(=O)NC(=S)Nc2cc([N+](=O)[O-])ccc2O)cc1OC,0.4,5.4,16.9,6.5,41.1*,0.3,15.4,28.3
SMILES,GLD-1 RNA inh,eLon inh,EBV gp42 inh,Bcl-xL primary,MCL1 BIM primary,MEX-5 binding,Bcl-xL conf,MCL1 inh confirm
Cc1ccccc1OCC(=O)OCC(=O)Nc1ncc(Cl)c(C)c1Cl,6.6,11.5,.,23.3,41.1*,.,25.7,47.2*
COc1ccc(NC(=O)CSc2nc3ccsc3c(=O)n2CCC(=O)O)cc1,.,-8.5,.,.,.,.,.,.
Cc1csc(=O)n1CCC(=O)OCC(=O)N(C)c1c(N)n(Cc2ccccc2)c(=O)[nH]c1=O,.,-13.0,.,.,.,.,.,.
CC1=C/C(=C/N(C)c2ccccc2)C(=O)S1,11.4,-5.3,6.3,29.2,40.9*,-9.3,26.7,25.7
CCOc1ccc(N2C(=O)C3Sc4[nH]c(=O)sc4C(/C=C/c4ccccc4)C3C2=O)cc1 (configuration not stated),41.5*,-40.2,-10.8,57.4*,41.9*,-1.1,-3.5,-15.6
COc1ccccc1Nc1ncc(C(=O)N2CCN(Cc3ccc(OC)c(OC)c3OC)CC2)c2ccccc12,-0.8,5.0,-10.1,0.5,-0.6,-0.5,.,.
CC(=O)N1N=C(c2ccc(Cl)cc2)CC1c1ccco1 (configuration not stated),-0.3,7.6,-18.8,4.5,40.4*,1.5,4.5,6.2
COCCCNC(=O)c1ccc2c3c(onc13)-c1ccccc1C2=O,196.8*,2.4,183.8*,+,+,-78.9*,+,+
COc1cc(C2C3CN(C)CC=C3C(C#N)=C(N)C2(C#N)C#N)ccc1OC(C)C (configuration not stated),12.2,8.5,10.3,59.6*,65.8*,-29.6*,20.5,27.2
CS(=O)(=O)c1ccc(Cl)c(NC(=O)CSc2nnc(-c3cccs3)n2N)c1,-2.9,-8.0,.,-10.6,-9.0,.,.,.
COc1cc(C(=O)c2cc3c(cc2C)OCO3)cc(OC)c1OC,.,1.9,.,.,.,.,.,.
CN1CCc2cccc3c2[C@@H]1Cc1ccc(O)c(O)c1-3,10.8,3.2,-0.4,48.7*,70.5*,.,13.4,29.3
COc1ccc(Br)cc1CN1CCCCCC1,7.2,-4.3,.,4.6,-13.0,-1.4,.,.
CN(C)c1ccc(/C=C2\SC(=O)N(CC(O)Cn3c4ccccc4c4ccccc43)C2=O)cc1 (configuration not stated),133.4*,-20.6,114.8*,133.0*,79.7*,?,-4.7,-28.3
